# Source: PubChem BioAssay (NCI)
# Compounds without any hit were thinned out: in the full panel of roughly 79,000, 15% have a hit. Values without a mark were called inactive. The source made the active and inactive calls. No stated cut-off is given here; in the data, active means growth inhibition above about 70%; inactive means the rest.
# Columns and labels:
# [1] = NCI Yeast Anticancer Drug Screen. Data for the rad52 strain (AID 147);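 further: 0% = growth of vehicle-treated control cultures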; details: S. cerevisiae rad52 mutant growth inhibition, active compounds read high
# Summary of the method: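 Yeast strain carrying a DNA damage repair alteration was exposed to test compounds. Growth inhibition was measured relative to vehicle-treated controls.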
# [2] = NCI Yeast Anticancer Drug Screen. Data for the rad50EPP+ strain (AID 151);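 further: 0% = growth of vehicle-treated control cultures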; details: S. cerevisiae rad50 mutant strain, active compounds read high
# Summary of the method: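 Yeast strain carrying rad50 alteration (rad50EPP+) exposed to compounds; growth inhibition measured relative to vehicle-treated controls.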
# [3] = NCI Yeast Anticancer Drug Screen. Data for the mgt1 strain (AID 153); details: S. cerevisiae mgt1 mutant growth inhibition, active compounds read high
# Summary of the method: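 Yeast mgt1 strain (DNA repair/cell-cycle alteration panel) exposed to compounds; growth inhibition measured relative to vehicle-treated controls.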
# [4] = NCI Yeast Anticancer Drug Screen. Data for the rad50 strain (AID 155);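 further: 0% = growth of vehicle-only cultures of the same strain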; details: S. cerevisiae rad50 strain growth inhibition, active compounds read high
# Summary of the method: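 Genetically altered yeast (DNA repair pathway); compound treatment; growth inhibition vs vehicle ctrl.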
# [5] = NCI Yeast Anticancer Drug Screen. Data for the mec2-1 strain (AID 157); details: S. cerevisiae mec2-1 strain, active compounds read high
# Summary of the method: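 mec2-1 yeast strain, carrying an alteration in DNA damage repair or cell cycle control, was exposed to compounds; growth inhibition was measured relative to vehicle-treated controls.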
# [6] = NCI Yeast Anticancer Drug Screen. Data for the rad14 strain (AID 159);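 further: 0% = growth of vehicle-treated control cultures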; details: S. cerevisiae rad14 strain growth inhibition, active compounds read high
# Summary of the method: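 Test compounds were applied to a repair-deficient yeast strain. Its growth was then compared with that of cultures given vehicle alone, and inhibition was expressed relative to those controls.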
# [7] = NCI Yeast Anticancer Drug Screen. Data for the sgs1 mgt1 strain (AID 161);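 further: 0% = growth of cultures given vehicle only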; details: S. cerevisiae sgs1 mgt1 strain, active compounds read high
# Summary of the method: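 Compounds are added to genetically altered yeast, and growth is compared with cultures given vehicle alone to give percent inhibition.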
# [8] = NCI Yeast Anticancer Drug Screen. Data for the CLN2oe strain (AID 163);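 further: 0% = growth of vehicle-only control cultures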; details: S. cerevisiae CLN2oe strain, active compounds read high
# Summary of the method: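 Yeast cells carrying a defined cell-cycle control alteration were exposed to test compounds. Growth inhibition was scored against vehicle-treated control cultures.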
# [9] = NCI Yeast Anticancer Drug Screen. Data for the cln2 rad14 strain (AID 165);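 further: 0% = growth equal to vehicle treated cultures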; details: S. cerevisiae cln2 rad14 strain, active compounds read high
# Summary of the method: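 Yeast carrying cln2 and rad14 alterations (cell cycle control and DNA damage repair) were exposed to compounds. Growth inhibition was measured against vehicle-treated controls.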
# [10] = NCI Yeast Anticancer Drug Screen. Data for the bub3 strain (AID 167); details: S. cerevisiae bub3 mutant strain, active compounds read high
# Summary of the method: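 Yeast carrying a defined mutation is treated with each compound, and growth is compared with that of vehicle-exposed cells to give inhibition.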
# [11] = NCI Yeast Anticancer Drug Screen. Data for the wt2 strain (AID 169);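 further: 0% = growth of vehicle-treated yeast cultures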; details: S. cerevisiae wt2 strain growth inhibition, active compounds read high
# Summary of the method: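 Yeast cells were exposed to test compounds, and growth inhibition was measured relative to vehicle-treated controls.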
# [12] = NCI Yeast Anticancer Drug Screen. Data for the mlh1 strain (AID 171);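 further: 0% = growth of vehicle-treated control cultures of the same strain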; details: S. cerevisiae mlh1 strain growth inhibition, active compounds read high
# Summary of the method: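 Yeast carrying a defined genetic alteration in DNA damage repair or cell cycle control were exposed to test compounds. Growth inhibition was measured relative to vehicle-treated controls.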
# [13] = NCI Yeast Anticancer Drug Screen. Data for the sgs1 strain (AID 173);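 further: 0% = growth of vehicle-only control cultures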; details: S. cerevisiae sgs1 mutant, active compounds read high
# Summary of the method: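 Yeast mutant strains carrying defined defects in DNA damage repair or cell cycle control were exposed to test compounds. Growth inhibition was scored against vehicle-treated controls.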
# [14] = NCI Yeast Anticancer Drug Screen. Data for the mlh1 rad18 strain (AID 175); details: S. cerevisiae mlh1 rad18 strain growth inhibition, active compounds read high
# Summary of the method: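 Growth inhibition of the yeast strain was measured after compound exposure and expressed relative to vehicle-treated controls. The strain carries defined defects in DNA damage repair.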
# [15] = NCI Yeast Anticancer Drug Screen. Data for the rad18 strain (AID 177); details: S. cerevisiae rad18 mutant growth inhibition, active compounds read high
# Summary of the method: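 Yeast carrying a defined DNA damage repair alteration were exposed to compounds. Growth inhibition was expressed relative to vehicle-treated controls.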
# [16] = at 5.0 µM (retest, dose inferred, filed as 0.5)
# [17] = at 50.0 µM (retest, dose inferred, filed as 5.0)
smiles,measurement,setting,value
C[C@]12CCC3[C@@H](CC[C@@H]4c5nonc5CC[C@]34C)C1CCC2=O (stereo partly drawn),growth inhibition,[1]; at 1.2 µM,13%
same,growth inhibition,[1]; at 3.7 µM,22%
same,growth inhibition,[1]; at 11.0 µM,52%
same,growth inhibition,[1]; at 33.0 µM,82% (active)
same,growth inhibition,[1]; at 100.0 µM,85% (active)
same,growth inhibition,[2]; at 1.2 µM,4%
same,growth inhibition,[2]; at 3.7 µM,7%
same,growth inhibition,[2]; at 11.0 µM,16%
same,growth inhibition,[2]; at 33.0 µM,29%
same,growth inhibition,[2]; at 100.0 µM,24%
same,growth inhibition,[3]; at 1.2 µM,20%
same,growth inhibition,[3]; at 3.7 µM,29%
same,growth inhibition,[3]; at 11.0 µM,52%
same,growth inhibition,[3]; at 33.0 µM,84% (active)
same,growth inhibition,[3]; at 100.0 µM,90% (active)
same,growth inhibition,[4]; at 1.2 µM,14%
same,growth inhibition,[4]; at 3.7 µM,18%
same,growth inhibition,[4]; [16],27%
same,growth inhibition,[4]; at 11.0 µM,65%
same,growth inhibition,[4]; at 33.0 µM,80% (active)
same,growth inhibition,[4]; [17],67%
same,growth inhibition,[4]; at 50.0 µM,87.3% (active)
same,growth inhibition,[4]; at 100.0 µM,87% (active)
same,growth inhibition,[5]; at 1.2 µM,6%
same,growth inhibition,[5]; at 3.7 µM,3%
same,growth inhibition,[5]; [16],15%
same,growth inhibition,[5]; at 11.0 µM,29%
same,growth inhibition,[5]; at 33.0 µM,54%
same,growth inhibition,[5]; [17],-11%
same,growth inhibition,[5]; at 50.0 µM,47.6%
same,growth inhibition,[5]; at 100.0 µM,79% (active)
same,growth inhibition,[6]; at 1.2 µM,40%
same,growth inhibition,[6]; at 3.7 µM,40%
same,growth inhibition,[6]; at 11.0 µM,55%
same,growth inhibition,[6]; at 33.0 µM,87% (active)
same,growth inhibition,[6]; at 100.0 µM,90% (active)
same,growth inhibition,[7]; [16],33%
same,growth inhibition,[7]; [17],69%
same,growth inhibition,[7]; at 50.0 µM,87.6% (active)
same,growth inhibition,[8]; at 1.2 µM,38%
same,growth inhibition,[8]; at 3.7 µM,41%
same,growth inhibition,[8]; at 11.0 µM,48%
same,growth inhibition,[8]; at 33.0 µM,47%
same,growth inhibition,[8]; at 100.0 µM,51%
same,growth inhibition,[9]; [16],39%
same,growth inhibition,[9]; [17],54%
same,growth inhibition,[9]; at 50.0 µM,67.7%
same,growth inhibition,[10]; at 1.2 µM,16%
same,growth inhibition,[10]; at 3.7 µM,19%
same,growth inhibition,[10]; [16],-11%
same,growth inhibition,[10]; at 11.0 µM,38%
same,growth inhibition,[10]; at 33.0 µM,61%
same,growth inhibition,[10]; [17],59%
same,growth inhibition,[10]; at 50.0 µM,78.2% (active)
same,growth inhibition,[10]; at 100.0 µM,72% (active)
same,growth inhibition,[11]; at 1.2 µM,3%
same,growth inhibition,[11]; at 3.7 µM,2%
same,growth inhibition,[11]; at 11.0 µM,32%
same,growth inhibition,[11]; at 33.0 µM,83% (active)
same,growth inhibition,[11]; at 100.0 µM,83% (active)
same,growth inhibition,[12]; at 1.2 µM,8%
same,growth inhibition,[12]; at 3.7 µM,11%
same,growth inhibition,[12]; at 11.0 µM,29%
same,growth inhibition,[12]; at 33.0 µM,80% (active)
same,growth inhibition,[12]; at 100.0 µM,86% (active)
same,growth inhibition,[13]; at 1.2 µM,19%
same,growth inhibition,[13]; at 3.7 µM,26%
same,growth inhibition,[13]; at 11.0 µM,66%
same,growth inhibition,[13]; at 33.0 µM,92% (active)
same,growth inhibition,[13]; at 100.0 µM,93% (active)
same,growth inhibition,[14]; [16],37%
same,growth inhibition,[14]; [17],63%
same,growth inhibition,[14]; at 50.0 µM,80.8% (active)
same,growth inhibition,[15]; at 1.2 µM,24%
same,growth inhibition,[15]; at 3.7 µM,22%
same,growth inhibition,[15]; at 11.0 µM,50%
same,growth inhibition,[15]; at 33.0 µM,78% (active)
same,growth inhibition,[15]; at 100.0 µM,83% (active)
